Experimental data: PubChem BioAssay AID1159580 (chemical genetic matrix, 2015)
Among all 5,500 compounds or so, about 2,000 (36%) were called active. About 18% were inconclusive and are not listed. No stated cut-off is given here; in the data, active means normalized growth mostly below about 0.91 (no sharp cut-off); inconclusive means no clear call, values can overlap the other calls; inactive means mostly above about 0.92. Some of the results follow.

Assay: chemical genetic growth profiling, strain panel (AID 1159580);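 further: tested at 20 µM; growth read once vehicle control cultures reached saturation at 30 °C; 1 = growth at the plate median or of vehicle wells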
Details: S. cerevisiae deletion strains, growth OD
[1] = locus YAR019C, strain CDC15, stronger effect = lower value
[2] = locus YBL105C, strain PKC1, stronger effect = lower value
[3] = locus YBR135W, strain CKS1, stronger effect = lower value
[4] = locus YBR136W, strain MEC1, stronger effect = lower value
[5] = locus YBR160W, strain CDC28, stronger effect = lower value
[6] = locus YDL017W, strain CDC7, stronger effect = lower value
[7] = locus YDL028C, strain MPS1, stronger effect = lower value
[8] = locus YDL101C, strain DUN1, stronger effect = lower value
[9] = locus YDL108W, strain KIN28, stronger effect = lower value
[10] = locus YDL132W, strain cdc53, stronger effect = lower value
[11] = locus YDL214C, strain PRR2, stronger effect = lower value
[12] = locus YDR052C, strain DBF4, stronger effect = lower value
[13] = locus YDR054C, strain cdc34, stronger effect = lower value
[14] = locus YDR226W, strain ADK1, stronger effect = lower value
[15] = locus YDR477W, strain SNF1, stronger effect = lower value
[16] = locus YER123W, strain YCK3, stronger effect = lower value
[17] = locus YER133W, strain GLC7, stronger effect = lower value
[18] = locus YFL009W, strain cdc4, stronger effect = lower value
[19] = locus YFL029C, strain CAK1, stronger effect = lower value
[20] = locus YFR003C, strain YPI1, stronger effect = lower value
[21] = locus YFR019W, strain FAB1, stronger effect = lower value
[22] = locus YFR028C, strain CDC14, stronger effect = lower value
[23] = locus YGR040W, strain KSS1, stronger effect = lower value
[24] = locus YGR052W, strain FMP48, stronger effect = lower value
[25] = locus YGR092W, strain DBF2, stronger effect = lower value
[26] = locus YHR030C, strain SLT2, stronger effect = lower value
[27] = locus YHR079C, strain IRE1, stronger effect = lower value
[28] = locus YHR082C, strain KSP1, stronger effect = lower value
[29] = locus YHR205W, strain SCH9, stronger effect = lower value
[30] = locus YIL147C, strain SLN1, stronger effect = lower value
[31] = locus YJL095W, strain BCK1, stronger effect = lower value
[32] = locus YJL128C, strain PBS2, stronger effect = lower value
[33] = locus YJL157C, strain FAR1, stronger effect = lower value
[34] = locus YJR016C, strain ILV3, stronger effect = lower value
[35] = locus YJR066W, strain TOR1 (second series), stronger effect = lower value
[36] = locus YJR066W, strain TOR1, stronger effect = lower value
[37] = locus YKL048C, strain ELM1, stronger effect = lower value
[38] = locus YKL067W, strain YNK1, stronger effect = lower value
[39] = locus YKL101W, strain HSL1, stronger effect = lower value
[40] = locus YKL193C, strain SDS22, stronger effect = lower value
[41] = locus YKL203C, strain TOR2, stronger effect = lower value
[42] = locus YLR113W, strain HOG1, stronger effect = lower value
[43] = locus YLR133W, strain CKI1, stronger effect = lower value
[44] = locus YLR403W, strain SFP1, stronger effect = lower value
[45] = locus YML070W, strain DAK1, stronger effect = lower value
[46] = locus YMR001C, strain CDC5, stronger effect = lower value
[47] = locus YMR205C, strain PFK2 (second series), stronger effect = lower value
[48] = locus YMR277W, strain FCP1, stronger effect = lower value
[49] = locus YNL006W, strain LST8, stronger effect = lower value
[50] = locus YNL020C, strain ARK1, stronger effect = lower value
[51] = locus YNL161W, strain CBK1, stronger effect = lower value
[52] = locus YNL183C, strain NPR1, stronger effect = lower value
[53] = locus YNL207W, strain RIO2, stronger effect = lower value
[54] = locus YNL222W, strain SSU72, stronger effect = lower value
[55] = locus YNL307C, strain MCK1 (second series), stronger effect = lower value
[56] = locus YOL078W, strain AVO1, stronger effect = lower value
[57] = locus YOL136C, strain PFK27, stronger effect = lower value
[58] = locus YOR061W, strain CKA2, stronger effect = lower value
[59] = locus YOR119C, strain RIO1, stronger effect = lower value
[60] = locus YOR231W, strain MKK1, stronger effect = lower value
[61] = locus YOR329C, strain SCD5, stronger effect = lower value
[62] = locus YPL031C, strain PHO85, stronger effect = lower value
[63] = locus YPL153C, strain RAD53, stronger effect = lower value
[64] = locus YPL204W, strain HRR25, stronger effect = lower value
[65] = locus YPL209C, strain IPL1, stronger effect = lower value
[66] = locus YPL256C, strain CLN2, stronger effect = lower value
[67] = locus YPR025C, strain CCL1, stronger effect = lower value
[68] = locus YPR106W, strain ISR1, stronger effect = lower value
[69] = locus YPR111W, strain DBF20, stronger effect = lower value
[70] = strain NNK1, stronger effect = lower value
[71] = strain TSCII, stronger effect = lower value

Measured: normalized growth

O=S(=O)(Nc1cc(Cl)c(Cl)cc1Cl)c1cc(C(F)(F)F)cc(C(F)(F)F)c1
active: [26] 0.71 | [42] 0.818 | [66] 0.813
inactive: [1] 0.957 | [2] 0.956 | [3] 0.961 | [4] 0.954 | [5] 0.946 | [6] 0.959 | [7] 0.962 | [8] 0.972 | [9] 0.966 | [10] 0.963 | [11] 0.924 | [12] 0.941 | [13] 0.953 | [14] 0.956 | [15] 0.919 | [16] 0.882 | [17] 0.937 | [18] 0.959 | [19] 0.955 | [20] 0.964 | [21] 0.916 | [22] 0.958 | [23] 0.9 | [24] 0.913 | [25] 0.892 | [27] 0.897 | [28] 0.899 | [29] 0.946 | [30] 0.963 | [31] 0.963 | [32] 0.969 | [33] 0.892 | [34] 0.968 | [35] 0.92 | [36] 0.976 | [37] 0.906 | [38] 0.935 | [39] 0.902 | [40] 0.963 | [41] 0.955 | [43] 0.903 | [44] 0.916 | [45] 0.911 | [46] 0.96 | [47] 0.954 | [48] 0.963 | [49] 0.966 | [50] 0.89 | [51] 0.962 | [52] 0.916 | [53] 0.948 | [54] 0.962 | [55] 0.874 | [56] 0.959 | [57] 0.871 | [58] 0.93 | [59] 0.983 | [60] 0.913 | [61] 0.963 | [62] 0.917 | [63] 0.921 | [64] 0.881 | [65] 0.952 | [67] 0.962 | [68] 0.946 | [69] 0.944 | [70] 0.956 | [71] 0.956

O=S(=O)(NCc1ccc(C(F)(F)F)cc1)c1cc(Br)c(Br)s1
inactive: [1] 0.987 | [2] 0.969 | [3] 0.971 | [4] 0.985 | [5] 0.966 | [6] 0.967 | [7] 0.984 | [8] 0.975 | [9] 0.974 | [10] 0.973 | [11] 0.786 | [12] 0.979 | [13] 0.973 | [14] 0.984 | [15] 0.856 | [16] 0.747 | [17] 0.794 | [18] 0.979 | [19] 0.982 | [20] 0.974 | [21] 0.845 | [22] 0.967 | [23] 0.818 | [24] 0.729 | [25] 0.801 | [27] 0.813 | [29] 0.618 | [30] 0.98 | [31] 0.741 | [32] 0.924 | [33] 0.872 | [34] 0.98 | [35] 0.794 | [36] 0.689 | [38] 0.835 | [40] 0.967 | [41] 0.851 | [43] 0.839 | [44] 0.808 | [45] 0.797 | [46] 0.964 | [47] 0.831 | [48] 0.965 | [49] 0.98 | [50] 0.838 | [51] 0.969 | [52] 0.659 | [53] 0.977 | [54] 0.967 | [55] 0.846 | [56] 0.969 | [57] 0.811 | [58] 0.848 | [59] 0.772 | [60] 0.792 | [61] 0.969 | [62] 0.774 | [63] 0.716 | [64] 0.795 | [65] 0.973 | [67] 0.965 | [68] 0.97 | [69] 0.982 | [70] 0.968 | [71] 0.97
active: [26] 0.645 | [28] 0.607 | [37] 0.791 | [39] 0.714 | [42] 0.721 | [66] 0.728

O=S(=O)(NCc1ccc(C(F)(F)F)cc1)c1cccc(C(F)(F)F)c1
active: [42] 0.802
inactive: [1] 0.985 | [2] 0.986 | [3] 0.982 | [4] 0.985 | [5] 0.988 | [6] 0.989 | [7] 0.98 | [8] 0.987 | [9] 0.983 | [10] 0.973 | [11] 0.945 | [12] 0.987 | [13] 0.985 | [14] 0.99 | [15] 0.956 | [16] 0.908 | [17] 0.948 | [18] 0.974 | [19] 0.977 | [20] 0.983 | [21] 0.981 | [22] 0.983 | [23] 0.958 | [24] 0.97 | [25] 0.942 | [26] 0.883 | [27] 0.886 | [28] 1.04 | [29] 0.943 | [30] 0.984 | [31] 0.869 | [32] 0.917 | [33] 0.954 | [34] 0.984 | [35] 0.922 | [36] 1.02 | [37] 0.976 | [38] 0.96 | [39] 0.936 | [40] 0.983 | [41] 1.01 | [43] 0.976 | [44] 0.971 | [45] 0.921 | [46] 0.987 | [47] 0.948 | [48] 0.984 | [49] 0.98 | [50] 0.964 | [51] 0.985 | [52] 1.04 | [53] 0.987 | [54] 0.983 | [55] 0.954 | [56] 0.987 | [57] 0.916 | [58] 0.987 | [59] 1.02 | [60] 0.952 | [61] 0.987 | [62] 0.95 | [63] 0.937 | [64] 0.918 | [65] 0.986 | [66] 0.885 | [67] 0.981 | [68] 0.979 | [69] 0.97 | [70] 0.984 | [71] 0.995
